In PubChem BioAssay AID1508602 (The Scripps Research Institute Molecular Screening Center, 2020) one finds activation data, which are given here for 20 molecules.

Among all 650,000 compounds or so, about 6,800 (1%) were called active. The entries come from a sample that favours actives as a whole. Values without a mark were called inactive. Cut-off read from the data, not from the text of the source: active = activation above about 4.9%; inactive = the rest.

The target in the experiment is G-protein coupled receptor 151 (Homo sapiens) (UniProt Q8TDV0). Nature of the experiment: activators of human GPR151, primary screen, cell-based, PathHunter beta-arrestin, luminescence (AID 1508602).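 Note: 0% = median of compound wells and 100% = cells with positive control.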 As to conditions: PathHunter beta-arrestin GPR151 cells, at 11.2 µM, hits give high values.
Sequence of G-protein coupled receptor 151 (Homo sapiens) (Q8TDV0 whole entry, looked up): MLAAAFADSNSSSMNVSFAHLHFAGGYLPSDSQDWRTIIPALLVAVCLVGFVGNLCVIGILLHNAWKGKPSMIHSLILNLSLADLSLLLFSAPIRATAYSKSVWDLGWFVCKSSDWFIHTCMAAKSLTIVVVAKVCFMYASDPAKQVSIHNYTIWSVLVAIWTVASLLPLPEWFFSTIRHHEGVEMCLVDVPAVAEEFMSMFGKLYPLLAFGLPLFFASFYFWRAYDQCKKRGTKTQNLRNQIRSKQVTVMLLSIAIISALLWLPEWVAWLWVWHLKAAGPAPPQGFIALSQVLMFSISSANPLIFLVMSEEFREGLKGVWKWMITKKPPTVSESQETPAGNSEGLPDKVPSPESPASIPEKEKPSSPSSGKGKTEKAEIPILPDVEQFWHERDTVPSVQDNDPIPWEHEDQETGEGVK
Consider `COc1ccc(CCNCc2ccc(O)cc2)cc1`, for which the activation was 1.2%.
The value for `CCOC(=O)C1=C(N)OC2=C(C(=O)CCC2)C12C(=O)Nc1ccc(Br)cc12` (stereo not given) was 9.15% (active); that for `COc1cc(Br)cc(CN2CC3CC(C2)c2cccc(=O)n2C3)c1O` (stereo not given) was -0.476%; that for `COc1ccccc1N1CCN(Cc2cccc(O)c2)CC1` was 0.277%.
Next, `COc1ccccc1N1C(=O)NC(=O)/C(=C\c2ccc(Cl)cc2Cl)C1=O`: 0.657%; `CC(C)c1ccc(NC(=O)c2cc3cccnc3n(Cc3ccc(F)cc3)c2=O)cc1`: 1.47%; `Cc1ccc(Cc2nc[nH]c2C)cc1`: 0.705%.
The value for `COc1cc(/C=C2\C(=O)NC(=O)N(c3ccccc3)C2=O)ccc1O` was 8.77% (active); that for `CCOC(=O)C1=C(C)OC(N)=C(C(=O)OC)C12C(=O)Nc1ccc(Br)cc12` (stereo not given) was -0.299%.
`O=c1cccc2n1CC1CC2CN(Cc2ccc(F)cc2)C1` (stereo not given): the activation is 1.89%.
Next, `O=C(NCC(c1cccnc1)N1CCN(c2ccccc2)CC1)Oc1ccccc1` (stereo not given): 0.68%; `Cc1cc(Cl)ccc1C(=O)C1CCCN(Cc2ncc[nH]2)C1` (stereo not given): -0.596%; `O=C(Cc1cccs1)N1CCN(Cc2nnnn2-c2ccc(F)cc2)CC1`: 1.07%.
The value for `COc1ccccc1N1CCN(C(CNC(=O)Oc2ccccc2)c2cccnc2)CC1` (stereo not given) was 9.52% (active); that for `C=CCN1C(=O)NC(=O)/C(=C/c2ccc(O)c(OC)c2)C1=O` was -0.157%.
Regarding `CCOC(=O)C1=C(N)Oc2n[nH]c(C)c2C12C(=O)Nc1ccc(Br)cc12` (stereo not given), the activation is 0.383%.
The value for `C=CCOC(=O)C1=C(C)OC(N)=C(C(=O)OCC)C12C(=O)N(CC=C)c1ccccc12` (stereo not given) was -0.446%; that for `O=C(O)C1C2CC3CC(C2)CC1(n1ncc(NC2CCCC2)c(Cl)c1=O)C3` (stereo not given) was 1.35%; that for `CC[n+]1c(/C=C/C=C2\N(C)c3ccccc3C2(C)C)n(-c2ccccc2)c2ccc(Cl)cc21` was 5.9% (active).
The value for `COc1cc(NC(=O)CCc2nc(C3=CCN(C)CC3)no2)cc(OC)c1OC` was -0.399%.
